Cardio protect = protects H9c2 cardiomyocytes from peroxide injury; H2O2 injury protection, ATPLite, 2 h; protection from H2O2 cell death, % at 20 µM; 360,000 tested, 0.63% active;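 active = compounds giving at least 50% protection of heart cells from peroxide-induced death in the single-dose screen, raw or plate-pattern-corrected value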;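 note: 0% = DMSO wells with peroxide and 100% = DMSO wells without peroxide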
PfG6PD inh = PfG6PD (Plasmodium falciparum) enzyme inhibition; PfGluPho enzyme, NADPH resazurin-diaphorase fluorescence; inhibition, % at 20 µM; 350,000 tested, 0.78% active; AID 504690;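 active = inhibition reaching at least a set limit at 20 µM in the primary screen, cut at about 59% in these data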;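 note: 0% = DMSO wells with substrate and 100% = DMSO wells lacking glucose-6-phosphate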
A3G deaminase = blocks human APOBEC3G single-stranded DNA deamination | inhibition, % at 20 µM | Q9HC16 | 330,000 tested, 0.28% active | recombinant A3G, ssDNA deamination FAM/TAMRA fluorescence;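 active = inhibition of at least 40% at 20 µM, with no more than 30% in the related APOBEC3A deaminase screen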;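 note: plate controls were DMSO wells with A3G for no effect and wells lacking A3G enzyme for full effect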
Target sequence (Q9HC16 whole entry, looked up): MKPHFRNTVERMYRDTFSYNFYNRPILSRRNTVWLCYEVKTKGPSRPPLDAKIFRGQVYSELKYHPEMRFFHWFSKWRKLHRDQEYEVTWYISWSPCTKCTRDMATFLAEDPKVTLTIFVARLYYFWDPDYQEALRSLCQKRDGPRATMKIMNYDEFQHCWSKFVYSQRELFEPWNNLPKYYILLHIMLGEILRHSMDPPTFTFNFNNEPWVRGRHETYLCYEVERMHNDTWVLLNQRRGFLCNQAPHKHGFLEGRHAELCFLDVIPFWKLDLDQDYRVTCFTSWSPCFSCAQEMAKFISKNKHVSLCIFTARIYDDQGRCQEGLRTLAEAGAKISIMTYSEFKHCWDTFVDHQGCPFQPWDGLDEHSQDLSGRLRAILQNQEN
A3A deaminase = inhibitors of human APOBEC3A DNA deaminase | P31941 | recombinant A3A, FAM/TAMRA ssDNA deamination fluorescence | inhibition, % at 20 µM | 330,000 tested, 0.41% active | AID 493011;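 active = at least 40% inhibition at 20 µM here, with at most 30% in a related deaminase screen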;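 note: plate controls were A3A with DMSO for no effect and wells lacking A3A enzyme for full effect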
Target sequence (P31941 whole entry, looked up): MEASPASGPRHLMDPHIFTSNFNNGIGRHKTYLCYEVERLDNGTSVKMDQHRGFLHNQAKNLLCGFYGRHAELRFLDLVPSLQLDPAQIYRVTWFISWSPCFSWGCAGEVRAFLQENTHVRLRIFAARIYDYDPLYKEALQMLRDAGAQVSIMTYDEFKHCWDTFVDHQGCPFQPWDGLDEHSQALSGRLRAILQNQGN
H9c2 TAG inh = inhibitors of triacylglycerol accumulation; inhibition, % at 12.5 µM; 230,000 tested, 0.66% active; AID 651582; H9c2 cells, Nile Red lipid (TAG) fluorescence; cells loaded with 200 µM oleic acid;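 active = pattern-corrected inhibition of lipid staining of at least 50% with the nuclear-stain viability signal not falling by more than 50%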;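 note: 0% = DMSO wells and 100% = triacsin C control wells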
NadD inh = inhibitors of Staphylococcus aureus NadD. AID 602399. inhibition, % at 20 µM. 360,000 tested, 0.78% active. purified NadD enzyme, colorimetric absorbance read-out; in the data active = inhibition above about 26%
NadD conf = NadD (S. aureus) inhibition, single concentration confirmation; shares compounds with NadD inh; 2,000 tested, 13% active; inhibition, % at 20 µM; purified S. aureus NadD, colorimetric enzyme assay; in the data active = inhibition mostly above about 42%, no sharp cut-off; inactive = mostly below about 42%
Active calls of the source: *; nt = no result given. Hits are enriched below; roughly 2.9% of the tested compounds scored in any of these assays.

SMILES | Cardio protect | PfG6PD inh | A3G deaminase | A3A deaminase | H9c2 TAG inh | NadD inh | NadD conf
CCn1c(SCC(=O)Nc2ccc3c(c2)c2ccccc2n3CC)nnc1-c1cnccn1 | 12 | -1 | -5 | 0 | nt | 10 | nt
N#C/C(=C/c1cn(-c2ccccc2)nc1-c1cccc(OCc2ccc(F)cc2)c1)C(=O)NCCCn1ccnc1 | 4 | 17 | -5 | -1 | nt | 37* | -4
O=C(NCC1CCCO1)c1cc2nc(-c3ccco3)cc(C(F)(F)Cl)n2n1 (stereo unspecified) | 14 | -16 | -1 | 5 | nt | -2 | nt
CCc1nc2n(n1)C(O)c1cc([N+](=O)[O-])ccc1S2 (stereo unspecified) | -2 | -1 | 1 | 2 | -8 | -1 | nt
CC(=O)c1ccc(-n2c(SCC(=O)c3c[nH]c4ccccc34)nc3ccccc3c2=O)cc1 | 13 | 9 | -6 | -3 | nt | 37* | 27
Cc1[nH]c2c(ccc3ccccc32)c1C1C(CCN)C1(C)C (stereo unspecified) | -16 | -7 | -7 | -2 | 42 | 33* | 1
Cc1sc2ncnc(N3CCC(C(=O)Nc4ccc(Cl)c(Cl)c4)CC3)c2c1C | -12 | 9 | -9 | -4 | 11 | 42* | 9
CC(NC(=O)c1cccc(OC2CCN(C3CCN(C)CC3)CC2)c1)c1ccccc1 (stereo unspecified) | 6 | -9 | -5 | -5 | nt | -5 | nt
CN(c1ccccc1)c1ccc(/C=C(/CCC(=O)O)c2nc3ccccc3s2)cc1[N+](=O)[O-] | -4 | 0 | nt | nt | -10 | 43* | 38
Cc1cc(C)nc(NS(=O)(=O)c2ccc(N)cc2)n1 | 5 | 2 | -8 | -2 | 1 | 2 | nt
CCCSC1=N/C(=C\c2ccc3c(c2)OCO3)C(=O)S1 | 6 | -5 | -8 | -3 | 2 | 40* | -3
S=C(Nc1ccc(Oc2ccc(NC(=S)NC3CCCCC3)cc2)cc1)NC1CCCCC1 | -13 | 11 | 0 | 2 | 1 | 35* | 31
CCc1nnc(NC(=O)c2cc(-c3ccco3)nc3ccccc23)s1 | 9 | -1 | 52 | 51 | -14 | 81* | 44
CCC(c1nnnn1Cc1ccco1)N(Cc1ccccc1OC)Cc1cc2cc(C)ccc2[nH]c1=O (stereo unspecified) | -23 | 23 | -6 | -3 | 6 | 30 | nt
CC(=N)c1c(O)cc(C)oc1=O | 0 | -12 | nt | nt | -14 | -6 | nt
Cc1ccc(-c2cc(C(=O)Nc3ccc(S(=O)(=O)Nc4cc(C)on4)cc3)c3ccccc3n2)c(C)c1 | -17 | -24 | -7 | -2 | 19 | 43* | 65*
C=CCn1c(=NC(=O)c2sc3ccccc3c2Cl)sc2cc(S(N)(=O)=O)ccc21 | -4 | 9 | -8 | -2 | nt | 36* | 0
Cc1ccc(C(=O)C(OC(=O)c2cnccn2)c2ccccc2)cc1 (stereo unspecified) | 5 | 6 | -3 | -3 | nt | -4 | nt
NC(=O)C(=O)N/N=C/c1c(F)c(F)c(F)c(F)c1F | 0 | -9 | -4 | 1 | 5 | -5 | nt
CCn1ncc(CN2CCN(Cc3cccc(OC)c3)C(CCO)C2)c1C (stereo unspecified) | -10 | -17 | -5 | -1 | 2 | -5 | nt
Cc1cccc(NCC(=O)N/N=C\c2ccccn2)c1 | 13 | 11 | -4 | 0 | -6 | -4 | nt
Cn1c(=O)[nH]c(=O)c2c1nc(NN)n2CCOc1ccccc1 | -1 | 45 | 1 | 1 | nt | 3 | nt
CCc1ccc2nc(NC(=O)C3CCN(c4ncnc5sc(C)c(C)c45)CC3)sc2c1 | -7 | 11 | -4 | 5 | 10 | 33* | 2
O=C(O)CC/C(=C\c1cccc(NC(=O)c2ccccc2Cl)c1)c1nc2ccccc2s1 | -1 | -37 | 3 | -1 | 11 | 30* | 38
COc1cccc(NC(=O)CSc2nc3c(sc4ccccc43)c(=O)n2CCN(C)C)c1 | 4 | -3 | 5 | -7 | -3 | -9 | nt
SMILES | Cardio protect | PfG6PD inh | A3G deaminase | A3A deaminase | H9c2 TAG inh | NadD inh | NadD conf
O=C(Nc1cc2c3c(c1)CC(=O)N3CCC2)c1ccc(Br)o1 | 14 | 4 | 4 | 5 | 15 | 4 | nt
CC(C)C[C@@H](CNCC(=O)[C@H](Cc1c[nH]c2ccccc12)NC(=O)c1[nH]cnc1C(=O)N[C@H](CN)CC(C)C)NC(=O)c1nc[nH]c1C(=O)N[C@@H](CC(=O)O)C(=O)O | 3 | 7 | nt | nt | 17 | 31* | 45
Cc1ccc([C@@H]2CC=C(C(=O)O)[C@H](c3ccc(F)cc3)N2S(=O)(=O)c2ccccc2C)cc1 | 5 | -37 | -1 | -1 | 7 | 42* | 36
CC1(C)CC[C@]2(C(=O)O)CC[C@]3(C)C(=CC[C@@H]4[C@@]5(C)CC[C@H](O)C(C)(C)[C@@H]5CC[C@]43C)[C@@H]2C1 | -2 | -36 | -5 | 1 | 12 | 30* | 10
CCOc1ccc(NC(=O)NNC(=O)c2cc3ccccc3cc2O)cc1 | 12 | -16 | -6 | -5 | -17 | -6 | nt
CCOC(=O)C1(Cc2ccccc2)CCCN(C(=O)c2cnn(CC)c2)C1 (stereo unspecified) | -1 | 7 | -8 | -4 | nt | -11 | nt
CC(C)CC(C(=O)Nc1oc(-c2ccco2)c(-c2ccco2)c1C#N)N1C(=O)c2ccccc2C1=O (stereo unspecified) | -13 | 24 | 3 | 12 | -7 | 48* | 47*
O=C(/C=C/c1ccc([N+](=O)[O-])cc1)/C=C/c1ccco1 | 1 | nt | 50 | 67 | nt | 38* | 32
CCN(CC)C(=O)C1=C(C)N(CCCN2CCCC2=O)C(=O)C(CC(=O)NCCCN(C)C)C1 (stereo unspecified) | 3 | -17 | nt | nt | 1 | 5 | nt
Cc1nn(C(=O)CCCn2cc([N+](=O)[O-])cn2)c(C)c1Cl | -1 | 14 | -10 | -2 | 0 | -2 | nt
Cc1ccc(Nc2nnc(SCC(O)=C(C#N)c3nc4ccccc4[nH]3)s2)c(C)c1 | 8 | -7 | nt | nt | 9 | 31* | 60*
COCC(C)n1c(C)cc(C(=O)COC(=O)c2cccn2C)c1C (stereo unspecified) | -13 | -5 | -2 | 0 | 6 | -8 | nt
COCCNc1nc(-c2cc(C)n(CCc3ccc(OC)cc3)c2C)cs1 | -4 | 18 | 18 | 0 | 21 | 36* | 21
COc1ccc(NC(=O)c2cc(-c3ccco3)nc3ccccc23)cc1S(=O)(=O)N1CCOCC1 | 22 | 35 | 42 | 64 | 31 | 30* | 67*
COc1cccc(-c2c(C(=O)N/N=C/c3ccoc3)nnn2-c2nonc2N)c1 | 10 | 4 | -3 | 2 | nt | -3 | nt
Nc1ccc2nc(-c3ccc(N)c(Cl)c3)[nH]c2c1 | 19 | 2 | 3 | 11 | 16 | 41* | 18
O=C1CCN(Cc2cccnc2)CCN1[C@H](CO)Cc1ccccc1 | -4 | 4 | -4 | -2 | 19 | -4 | nt
O=S(=O)(Cc1nnnn1-c1ccccc1)c1ccc(F)cc1 | 1 | 5 | -3 | 1 | nt | 2 | nt
COc1ccc2sc(-c3ccc(N(C)C)cc3)c(-c3cnc(OC)nc3)c2c1 | 0 | 14 | -8 | -3 | -4 | 6 | nt

From PubChem BioAssay
